Bioassay records (PubChem)
Hits are enriched below; roughly 12% of the tested compounds scored in any of these assays.
HP1b chromo inh = HP1-beta chromodomain-methylated histone interaction inhibition; AlphaScreen HP1-beta / biotin-H3K9me3 peptide binding; Potency, µM (doses to about 114 µM), for the others: top-dose activity change, negative = inhibition, most hits filed as inhibitors; P83916; 390,000 compounds, 0.56% hits; also: nearly all actives have a fitted effect of over 70% in size
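AlphaScreen: HP1-beta (50 nM) preformed 30 min with biotin-H3(1-18)K9me3 peptide (50 nM) in PBS pH 7.4, 0.01% Tween-20. Compound added for 30 min at RT, then streptavidin donor/nickel chelate acceptor beads (10 ug/mL) for 30 min.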
G9a block = inhibitors of human histone lysine methyltransferase G9a; Q96KQ7; G9a H3K9 monomethylation, AlphaScreen, 2 h; Potency, µM (top dose mostly 102 µM), for the others: at the highest dose activity, negative = inhibition, most hits filed as inhibitors; 350,000 compounds, 8.8% hits; AID 504332; also: % is scaled to controls: 0 for no effect and ±100 for the full control effect; nearly all actives have a fitted effect of over 75% in size
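AlphaScreen detection with an anti-monomethyl H3K9 antibody quantified product after a 2 h room-temperature reaction containing 500 nM biotinylated H3K9 peptide, 20 µM SAM and 20 nM enzyme, which had been preincubated 15 min with compound.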
Sfp inh = inhibitors of Bacillus subtilis Sfp phosphopantetheinyl transferase | Q9F4F7 | Biochemical Sfp PPTase activity, qHTS | Potency, µM, for the others: largest response in the series, negative = inhibition, most hits filed as inhibitors | 310,000 compounds, 3.5% hits | AID 1490;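 also: the enzyme is Sfp with the accession as filed and its product quenches rhodamine fluorescence; 0% = enzyme reaction without inhibitor and -100% = no enzyme wells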
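After 15 min at room temperature with compound, 15 nM Sfp received 5 uM rhodamine-CoA plus 12.5 uM BHQ-2-ybbR (50 mM Hepes pH 7.6, 10 mM MgCl2). Rate came from the fluorescence difference over 30 min, ex 525/em 598 nm.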
TDP1 inh = inhibitors of human tyrosyl-DNA phosphodiesterase TDP1 | Q9NUW8 | recombinant TDP1, AlphaScreen DNA substrate cleavage | Potency, µM (highest dose often 130 µM), inactives show at the top dose activity change, negative = inhibition, most hits filed as inhibitors | 350,000 compounds, 0.28% hits | AID 485290; also: % is scaled to controls: 0 for no effect and ±100 for the full control effect; nearly all actives have a fitted effect of over 40% in size
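E. coli-derived human Tdp1, 1 nM final. Cpd preinc 15 min RT; substrate 15 nM final, 5 min RT; AS bead mix 10 ug/ml final, 10 min RT. Signal loss = tyrosine-FITC cleavage. No-enzyme wells = max signal.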
BAZ2B inh = blocks human BAZ2B. AlphaScreen BAZ2B-H3K14Ac peptide displacement. Potency, µM (series often up to 114 µM), for the others: at the top dose activity change, negative = inhibition, actives largely listed as inhibitors. 360,000 compounds, 4.4% hits; also: % is scaled to controls: 0 for no effect and ±100 for the full control effect; nearly all actives have a fitted effect of over 60% in size
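AlphaScreen displacement of biotin-H3(5-23)K14Ac peptide (50 nM final) from BAZ2B (50 nM final) in PBS pH 7.4, 0.01% Tween-20; complex preformed 30 min RT, then compounds (top 110 uM) 30 min RT, beads 20 min dark.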
JMJD2A Tudor = JMJD2A Tudor domain (human) inhibition | Potency, µM (series often up to 114 µM), for the others: at the top dose activity change, negative = inhibition, most hits filed as inhibitors | 390,000 compounds, 4.4% hits | AlphaScreen JMJD2A-Tudor / H3K4me3 peptide binding | O75164; also: % is scaled to controls: 0 for no effect and ±100 for the full control effect; nearly all actives have a fitted effect of over 50% in size
* hit, by the source's call; [ ] = another dose, or the depositor's remark. Calls follow the shape of the dose curve; as a rule, active = well fitted curve in the direction sought with a large enough effect; inconclusive = small, poorly fitted or top-dose-only effect, or another doubt; inactive = no such curve, though single readings can be large; an effect the other way counts as inactive or inconclusive. Potency is read from the fitted curve at half-maximal effect.

`O=C(CCCOc1ccc(Cl)cc1Cl)Nc1ccccc1C(=O)O` gave HP1b chromo inh 31.6%, G9a block -3.0%, Sfp inh 21.3%, BAZ2B inh -1.1% and JMJD2A Tudor -13.3%.
Cc1cc(Cl)cc(C)c1OCC(=O)N1CCN(c2ncccn2)CC1 was read as HP1b chromo inh 51.7%, G9a block 12.8%[12.7 µM], TDP1 inh -6.1%, BAZ2B inh -3.4% and JMJD2A Tudor 3.1%.
CC(C)OC(=O)C(C(=O)C(F)(F)F)c1cc(NS(=O)(=O)c2ccc3ccccc3c2)c2ccccc2c1O (centres undefined) was read as HP1b chromo inh inconclusive, G9a block 31.6µM*, Sfp inh 56.2µM*, TDP1 inh 2.6%, BAZ2B inh -36.5% and JMJD2A Tudor 35.5µM*.
`O=C(Nc1cccnc1)c1cc2c(ccc3ccccc32)o1` gave HP1b chromo inh 10.7%, G9a block inconclusive, Sfp inh -10.7%, BAZ2B inh 79.4µM* and JMJD2A Tudor 56.2µM*.
`COc1cccc(/C=N/NC(=O)C(=O)N2CCCC2)c1O` gave HP1b chromo inh 31.3%, G9a block inconclusive, Sfp inh 22.1%, TDP1 inh -8.3%, BAZ2B inh 15.8µM* and JMJD2A Tudor 79.4µM*.
Screening CCCn1c(SCC(=O)c2cc(OC)ccc2OC)nnc1C(C)C returned HP1b chromo inh 27.1%, G9a block 50.1µM*, Sfp inh -26.7%, TDP1 inh -4.2%, BAZ2B inh 14.1% and JMJD2A Tudor 79.4µM*.
O=C(Nc1ccccc1N1CCCC1)C1CCCO1 (centres undefined) was read as HP1b chromo inh 27.3%, G9a block 28.2µM*, TDP1 inh 0.9%, BAZ2B inh -27.5% and JMJD2A Tudor -13.1%.
Screening CCOC(=O)C1=CN(CC2CCCCC2)CCC1=O returned HP1b chromo inh 18.5% and JMJD2A Tudor -15.8%.
`COc1ccccc1NC(=O)CSc1nnnn1-c1ccccc1OC` gave HP1b chromo inh 40.0%, G9a block 70.8µM*, Sfp inh 12.3%, TDP1 inh 2.8%, BAZ2B inh 5.5% and JMJD2A Tudor -9.0%.
CCOC(=O)CC1(NC(=O)C2CCC(=O)N(CCc3ccccc3)C2)CCCCC1 (centres undefined) was read as HP1b chromo inh 30.9%, G9a block 19.1%, Sfp inh 15.1%, TDP1 inh 1.4%, BAZ2B inh -2.3% and JMJD2A Tudor -7.5%.
For COc1ccc(CCNc2cc(N3CCN(C(=O)c4ccc(C)cc4)CC3)ccc2[N+](=O)[O-])cc1OC the results were G9a block -14.0%[59 µM], Sfp inh 1.3%, TDP1 inh -2.7% and BAZ2B inh -37.7%.
Screening CCC(C)(C)C1CCc2c(sc(N)c2C(N)=O)C1 (centres undefined) returned HP1b chromo inh -10.6%, G9a block inconclusive, Sfp inh -26.1%, TDP1 inh 6.7%, BAZ2B inh inconclusive and JMJD2A Tudor inconclusive.
Nc1nc(-c2ccc(Cl)c(Cl)c2)c(-c2ccncc2)s1 was read as Sfp inh 22.4µM* and TDP1 inh 3.9%.
`Cc1cc(C(=O)CSc2nnnn2C)c(C)n1-c1ccc2c(c1)OCCO2` gave HP1b chromo inh -19.9%, G9a block inconclusive, Sfp inh 44.7µM*, TDP1 inh 9.4%, BAZ2B inh inconclusive and JMJD2A Tudor inconclusive.
Cn1nnnc1SCCCNCc1cccc(OCc2ccccc2F)c1 was read as HP1b chromo inh 33.7%, G9a block -25.1%[59 µM], TDP1 inh -2.6%, BAZ2B inh inconclusive and JMJD2A Tudor -22.8%.
`Cc1cc(N=Cc2c(O)ccc3ccccc23)no1` gave HP1b chromo inh -10.0%, G9a block 1.12µM*, Sfp inh -13.0%, TDP1 inh 4.9%, BAZ2B inh 6.3% and JMJD2A Tudor 28.2µM*.
N#Cc1ccc(NC2=NS(=O)(=O)c3ccccc32)cc1 was read as HP1b chromo inh 14.9%, G9a block -8.3%[59 µM], TDP1 inh 0.0%, BAZ2B inh -21.9% and JMJD2A Tudor -7.5%.
`CN(C)c1ccc(NC(=O)Cn2c(SCc3ccccc3F)nc3cccnc32)cc1` gave HP1b chromo inh 15.7%, G9a block 3.16µM*, TDP1 inh 5.0%, BAZ2B inh -10.0% and JMJD2A Tudor -13.9%.
Cc1cc(C)c2ccc(NN)nc2c1O was read as HP1b chromo inh 41.6%, G9a block 31.6µM*, Sfp inh 50.1µM*, TDP1 inh 7.0%, BAZ2B inh 7.4% and JMJD2A Tudor -15.7%.
`O=C1CCCc2oc3ccc(NS(=O)(=O)c4cccc5cccnc45)cc3c21` gave HP1b chromo inh 12.8%, G9a block inconclusive, Sfp inh 25.8%, TDP1 inh 50.1µM*, BAZ2B inh -21.8% and JMJD2A Tudor -11.3%.
Screening CCOC(=O)c1c(NS(C)(=O)=O)sc2c1CCC(C)C2 (centres undefined) returned HP1b chromo inh 4.1%, G9a block 56.2µM*, Sfp inh -14.1%, TDP1 inh 5.8%, BAZ2B inh inconclusive and JMJD2A Tudor -35.5%.
Screening Nc1nc(SCc2ccc(Cl)cc2)ns1 returned HP1b chromo inh 30.4%, G9a block 18.7%, Sfp inh -9.4%, TDP1 inh 4.1%, BAZ2B inh 11.2% and JMJD2A Tudor 10.8%.
Cc1cccc(NC(=S)NC2CCCC2)n1 was read as HP1b chromo inh 29.1%, G9a block -116.7%, Sfp inh 10µM*, TDP1 inh -5.1%, BAZ2B inh inconclusive and JMJD2A Tudor -27.1%.
For Cc1cc(C)cc(C(=O)NC(CC(N)=O)c2ccc(N3CCCCCC3)c([N+](=O)[O-])c2)c1 (centres undefined) the results were HP1b chromo inh 13.8%, Sfp inh -19.3%, BAZ2B inh inconclusive and JMJD2A Tudor inconclusive.
`CS(=O)(=O)N(CC(=O)N1CCN(Cc2ccccc2)CC1)c1cccc(Cl)c1` gave HP1b chromo inh 19.3%, G9a block 6.2%, Sfp inh 7.8%, BAZ2B inh -11.9% and JMJD2A Tudor -2.0%.
For O=C(NCCc1csc(-c2cccc(F)c2)n1)c1ccc(Br)o1 the results were HP1b chromo inh 7.7%[57 µM], G9a block 11.8%[59 µM], TDP1 inh -5.3%, BAZ2B inh -23.1% and JMJD2A Tudor -8.3%.
OC[C@@H]1OC(O)[C@@H](O)[C@H](O)[C@H]1O (some centres undefined) was read as Sfp inh -4.3% and TDP1 inh 6.2%.
